Results on nine molecules are retold here after PubChem BioAssay (NCATS).

Several values for one entry are separate records, joined by “and”; a condition that tells them apart may be missing. Equal values may be shown once.

The nature of test [1]: qHTS profiling for inhibitors of Plasmodium falciparum (3D7) proliferation (AID 743322).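 Also: infected erythrocytes exposed to compound for 72 h before lysis; 100% = DMSO vehicle wells and 0% = 0.29 µM artemisinin.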 The following applies: P. falciparum 3D7 proliferation; at 28.7 µM (top of the series). The essentials:
(§1)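 Parasite DNA was quantified by SYBR Green I fluorescence (ex 485, em 535 nm) after overnight lysis in saponin/Triton buffer at room temperature. Cultures at 0.3% parasitemia and 2.5% hematocrit were first exposed to compound for 72 h at 37 C; signals were normalised to artemisinin (0.29 uM) and vehicle wells.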
On the technique in general: Quantitative high-throughput screening tests each substance at several concentrations.

A short description of test [2]: qHTS profiling for inhibitors of Plasmodium falciparum (DD2) proliferation (AID 743323). The following applies: lower = more inhibition; at 28.7 µM (top of the series). The procedure, abridged: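 SYBR Green fluorescence (ex 485, em 535 nm) of lysed cultures gives parasite DNA content; wells normalized to artemisinin (0.29 uM) and DMSO controls. Infected red cells: 0.3% parasitemia, 2.5% hematocrit, 72 h, 37 C.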

Test [3] can be described thus: qHTS profiling of the MIPE4 collection as inhibitors of Plasmodium falciparum (3D7) proliferation (AID 743344).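 Also: scaled between DMSO vehicle wells and 0.29 µM artemisinin as full inhibition.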 To be noted: P. falciparum 3D7 in erythrocytes, SYBR Green DNA fluorescence, 72 h; at 28.5 µM (top of the series) unless noted. The essentials: as §1
Test [4] can be described thus: qHTS profiling of the MIPE4 collection as inhibitors of Plasmodium falciparum (DD2) proliferation (Rep 2) (AID 743346). To be noted: P. falciparum Dd2 in erythrocytes, SYBR Green DNA, 72 h; at 28.5 µM (top of the series) unless noted. The essentials:
as §1

The nature of test [5]: qHTS profiling of the MIPE4 collection as inhibitors of Plasmodium falciparum (HB3) proliferation (AID 743347).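 Also: plate controls were DMSO vehicle wells for no effect and artemisinin wells for full effect.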 The following applies: P. falciparum HB3 in erythrocytes, SYBR Green DNA, 72 h; at 28.5 µM (top of the series) unless noted. The essentials: as §1
The nature of test [6]: High-throughput drug toxicity screening in the BPDCN cell line Gen2.2 (AID 1224824).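 Also: cells exposed to compounds for 48 h before reading.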 To be noted: Gen2.2 BPDCN cells; at 45.8 µM (top of the series) unless noted. The essentials:
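Gen2.2 cells, 500 per well in phenol red-free RPMI with 10% FBS, exposed to compounds 48 h at 37 C, 5% CO2; viability by CellTiter-Glo luminescence. Percent activity scaled to DMSO (100%) and 9.2 uM bortezomib final (0%).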

A short description of test [7]: High-throughput drug toxicity screening in the BPDCN cell line Cal-1 (AID 1224825). To be noted: Cal-1 BPDCN cell viability, qHTS; at 45.8 µM (top of the series) unless noted. The procedure, abridged:
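Viability of the BPDCN line Cal-1 is measured as ATP-based luminescence (CellTiter-Glo) following 48 h incubation with compounds. Percent activity uses DMSO-treated wells as 100% and 9.2 uM bortezomib as 0%.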

Test [8] is described as follows: qHTS profiling of the MIPE4 collection as inhibitors of Plasmodium falciparum (DD2) proliferation (AID 743345). The following applies: P. falciparum Dd2 in erythrocytes, SYBR Green DNA, 72 h; at 28.5 µM (top of the series) unless noted. The essentials:
as §1

As for `Nc1ccccc1NC(=O)c1ccc(CNC(=O)OCc2cccnc2)cc1`, the remaining parasite growth % (stronger effect = lower value) in test [1] came to 99.2%. Further, the activity, percent of control in test [2] amounted to 92.8%. In test [3], this molecule had a parasite growth, % of DMSO control of 25.3%. In addition, the parasite growth, % of control (lower = inhibition) in test [4] was 25.4%. In test [5], this molecule returned a growth, % of control of 7.7%. Besides, in test [6], the cell viability, % of control (lower = more cytotoxic) amounted to 2.59%. In test [7], this molecule returned a viability (% of control) of 5.69%.

With `C1Cc2[nH]nc(-c3nn[nH]n3)c2C1`, the remaining parasite growth % (stronger effect = lower value) in test [1] turned out to be 48.8%. Further, the activity, percent of control in test [2] is 98.8%. This molecule had a parasite growth, % of DMSO control in test [3] of 96.6%. For the same molecule, in test [8], the parasite growth remaining, % of DMSO control (lower = more inhibition) stood at 93.2%. Further, in test [4], the parasite growth, % of control (lower = inhibition) turned out to be 178%. The molecule further returned a growth, % of control in test [5] of 108%. Moreover, in test [6], the cell viability, % of control (lower = more cytotoxic) stood at 194%. In test [7], the viability (% of control) was 98.5%.

Turning to `COc1cccc2nc(-c3cccs3)nc(NN3C(=O)C=C(C)C3=O)c12`, in test [1], the remaining parasite growth % (stronger effect = lower value) worked out at 92.8%. Moreover, the activity, percent of control in test [2] was found to be 81.6%. This molecule also registered a parasite growth, % of DMSO control in test [3] of 27.1%. For the same molecule, the parasite growth remaining, % of DMSO control (lower = more inhibition) in test [8] came to 90.8%. Also, the parasite growth, % of control (lower = inhibition) in test [4] worked out at 18.1%. In test [5], the growth, % of control came to 6.3%. For the same molecule, the cell viability, % of control (lower = more cytotoxic) in test [6] turned out to be 4.3%. Also, the viability (% of control) in test [7] is 3.16%.

As for `Clc1ccc2ncc(-c3cccc(NC4CNC4)n3)n2c1`, the remaining parasite growth % (stronger effect = lower value) in test [1] came out at 5.93%. Further, in test [2], the activity, percent of control came to 12%. Besides, the parasite growth remaining, % of DMSO control (lower = more inhibition) in test [8] was 24.5%. Also, the parasite growth, % of control (lower = inhibition) in test [4] was 24.4%. In test [5], this molecule had a growth, % of control of 3.87%. The cell viability, % of control (lower = more cytotoxic) in test [6] was 15.7%. Moreover, the viability (% of control) in test [7] is 4.56%.

On to `CC[C@@H]1C(=O)N(C)c2cnc(Nc3ccc(C(=O)NC4CCC(N5CCN(CC6CC6)CC5)CC4)cc3OC)nc2N1C(C)C` (some centres not stated), for which the remaining parasite growth % (stronger effect = lower value) in test [1] was -0.343%. The activity, percent of control in test [2] stood at 1.64%. The molecule further gave a parasite growth, % of DMSO control in test [3] of 4.79%. In test [4], the parasite growth, % of control (lower = inhibition) was found to be 17.4%. For the same molecule, in test [6], the cell viability, % of control (lower = more cytotoxic) was 2.88%. Also, the viability (% of control) in test [7] worked out at 3.23%.

Regarding `O=C(NC1CCNCC1)c1[nH]ncc1NC(=O)c1c(Cl)cccc1Cl`, the remaining parasite growth % (stronger effect = lower value) in test [1] is 5.64% and 1.64%. The activity, percent of control in test [2] was 9.64% and 5.01%. In test [3], this molecule registered a parasite growth, % of DMSO control of 10.8%. In test [8], this molecule gave a parasite growth remaining, % of DMSO control (lower = more inhibition) of 11.4%. Moreover, in test [4], the parasite growth, % of control (lower = inhibition) was 22%. In addition, the growth, % of control in test [5] was determined as 8.44%. Moreover, the cell viability, % of control (lower = more cytotoxic) in test [6] was 5.14%. The molecule further returned a viability (% of control) in test [7] of 2.11%.

For the molecule `CCC[C@H](NC(=O)C(C#N)=Cc1cccc(Br)n1)c1ccccc1`, in test [1], the remaining parasite growth % (stronger effect = lower value) came out at 26.8%. In addition, the activity, percent of control in test [2] stood at 23.2%. In addition, the parasite growth, % of DMSO control in test [3] worked out at 11.6%. This molecule displayed a parasite growth remaining, % of DMSO control (lower = more inhibition) in test [8] of 6.9%. In addition, the parasite growth, % of control (lower = inhibition) in test [4] is 17.5%. The same molecule came in with a growth, % of control in test [5] of 4.55%. The cell viability, % of control (lower = more cytotoxic) in test [6] was determined as 15.9%. In test [7], this molecule registered a viability (% of control) of 4.33%.

Turning to `Cc1cccc(C=NNc2cc(N3CCOCC3)nc(OCCc3ccccn3)n2)c1`, the remaining parasite growth % (stronger effect = lower value) in test [1] turned out to be 3.29%. Further, the activity, percent of control in test [2] is 8.46%. Moreover, the parasite growth, % of DMSO control in test [3] amounted to 5.56%. In test [8], the parasite growth remaining, % of DMSO control (lower = more inhibition) was determined as 15.2%. The parasite growth, % of control (lower = inhibition) in test [4] stood at 11.8%. In test [5], this molecule displayed a growth, % of control of 4.79%. Besides, the cell viability, % of control (lower = more cytotoxic) in test [6] came to 60.1%. For the same molecule, in test [7], the viability (% of control) was determined as 63.7%.

Regarding `CC(C)C[C@H](NC(=O)CNC(=O)c1cc(Cl)ccc1Cl)B(O)O`, the remaining parasite growth % (stronger effect = lower value) in test [1] was -0.752%. In addition, in test [2], the activity, percent of control is -0.333%. Moreover, the parasite growth, % of DMSO control in test [3] is 5.16%. In test [8], this molecule gave a parasite growth remaining, % of DMSO control (lower = more inhibition) of 7.7%. In addition, the growth, % of control in test [5] is 3.75%. In test [6], the cell viability, % of control (lower = more cytotoxic) is 2.43%. The viability (% of control) in test [7] is 4.79%.
